Laboratory results from PubChem BioAssay (EPA / NIEHS).
Calls of active or inactive are those of the source. Rule for the calls: active = hit-call score of the fitted dose curve at least 0.9, where 1 is the maximum; inactive = score below 0.9.

Legend:
[1] = read-out: Human Leukocyte Antigen - DR isotype (HLADR), HLA-DRA (gene 3122); experiment: BSK_BE3C_HLADR: BioMAP Diversity Plus: BE3C Assay for Human Leukocyte Antigen - DR isotype (HLADR) Biomarker Activity (AID 2283032); conditions: primary human bronchial epithelial cells; actives raise or lower the signal
Summary of the method: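 BioMAP BE3C format: human bronchial epithelium, 24 h compound treatment, ELISA detection of HLA-DR, with bidirectional analysis relative to DMSO.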

[2] = read-out: Vascular cell adhesion molecule 1 (VCAM1), VCAM1 (gene 7412); experiment: BSK_4H_VCAM1: BioMAP Diversity Plus: 4H Assay for Vascular cell adhesion molecule 1 (VCAM1) Biomarker Activity (AID 2283033); conditions: primary human endothelial cells (HUVEC); actives raise or lower the signal
Summary of the method: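 In this human endothelial (HUVEC) system, biomarker ELISA was run 24 h after compound addition, and total protein in parallel wells was assessed by SRB at 560 nm; DMSO served as negative control.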

[3] = read-out: Interferon-gamma inducible Protein 10 (IP10), CXCL10 (gene 3627); experiment: BSK_BE3C_IP10: BioMAP Diversity Plus: BE3C Assay for Interferon-gamma inducible Protein 10 (IP10) Biomarker Activity (AID 2283034); conditions: primary human bronchial epithelial cells; actives raise or lower the signal
Summary of the method: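 BE3C cells (human bronchial epithelial, primary); 24 h exposure; ELISA for IP-10; DMSO-referenced bidirectional fit.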

[4] = read-out: Monokine induced gamma interferon (MIG), CXCL9 (gene 4283); experiment: BSK_BE3C_MIG: BioMAP Diversity Plus: BE3C Assay for Monokine induced gamma interferon (MIG) Biomarker Activity (AID 2283035); conditions: primary human bronchial epithelial cells; actives raise or lower the signal
Summary of the method: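 ELISA quantified MIG after 24 h exposure of primary bronchial epithelial cultures, analysed in both directions relative to DMSO. Cytotoxicity tracked in parallel cultures by sulforhodamine B staining.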

[5] = read-out: Transforming growth factor beta 1 (TGFb1), TGFB1 (gene 7040); experiment: BSK_BE3C_TGFb1: BioMAP Diversity Plus: BE3C Assay for Transforming growth factor beta 1 (TGFb1) Biomarker Activity (AID 2283036); conditions: primary human bronchial epithelial cells; actives raise or lower the signal
Summary of the method: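 TGF-b1 measured via ELISA, 24 h after chemical dosing of human bronchial epithelial cells (BE3C). Overt cytotoxicity assessed in parallel by SRB (0.1%, TCA-fixed, 560 nm); analysis bidirectional relative to DMSO.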

[6] = read-out: urokinase plasminogen activator (uPA), PLAU (gene 5328); experiment: BSK_BE3C_uPA: BioMAP Diversity Plus: BE3C Assay for urokinase plasminogen activator (uPA) Biomarker Activity (AID 2283038); conditions: primary human bronchial epithelial cells; actives raise or lower the signal
Summary of the method: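 ELISA for uPA on human primary bronchial epithelial cultures 24 h post-treatment, gain or loss against DMSO. Parallel SRB staining (0.1% after 10% TCA fixation, 560 nm) assessed overt cytotoxicity.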

[7] = read-out: Urokinase-type plasminogen activator receptor (uPAR), PLAUR (gene 5329); experiment: BSK_BE3C_uPAR: BioMAP Diversity Plus: BE3C Assay for Urokinase-type plasminogen activator receptor (uPAR) Biomarker Activity (AID 2283039); conditions: primary human bronchial epithelial cells; actives raise or lower the signal
Summary of the method: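 Chemically treated human bronchial epithelial cells (lung primary) are assayed for uPAR by ELISA after 24 h, with data fitted in both directions using DMSO as negative control.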

[8] = read-out: Interleukin-6 (IL6), IL6 (gene 3569); experiment: BSK_CASM3C_IL6: BioMAP Diversity Plus: CASM3C Assay for Interleukin-6 (IL6) Biomarker Activity for (AID 2283040); conditions: primary human coronary artery smooth muscle cells; actives raise or lower the signal
[9] = read-out: Tissue plasminogen activator (tPA), PLAT (gene 5327); experiment: BSK_BE3C_tPA: BioMAP Diversity Plus: BE3C Assay for Tissue plasminogen activator (tPA) Biomarker Activity (AID 2283041); conditions: primary human bronchial epithelial cells; actives raise or lower the signal
Summary of the method: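 Using human lung primary bronchial epithelial cells, tPA was measured by ELISA 24 h after dosing; data fitted relative to DMSO.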

[10] = read-out: Plasminogen activator inhibitor-1 (PAI1), SERPINE1 (gene 5054); experiment: BSK_BE3C_PAI1: BioMAP Diversity Plus: BE3C Assay for Plasminogen activator inhibitor-1 (PAI1) Biomarker Activity (AID 2283037); conditions: primary human bronchial epithelial cells; actives raise or lower the signal
Summary of the method: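 In this multiplexed primary-cell system, bronchial epithelial cells receive test chemical and are sampled at 24 h. PAI-1 is read by ELISA, with DMSO serving as negative control for bidirectional fitting.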

Measured: AC50

CCCCCCCCCCCCOS(=O)(=O)O
inactive: [2] | [8]
active: [1] 26.2 µM | [3] 12.5 µM | [4] 26.4 µM | [5] 28.7 µM | [6] 31.6 µM | [7] 32.8 µM | [9] 27.5 µM

N=C(N)c1ccc(OCCCCCOc2ccc(C(=N)N)cc2)cc1
active: [1] 22.7 µM | [3] 24.1 µM | [10] 10.3 µM | [6] 17.5 µM | [8] 20.7 µM
inactive: [2] | [4] | [5] | [7] | [9]

CC(=O)Nc1ccc(O)cc1
not listed: [10]
inactive: all other assays above

CN(Cc1cnc2nc(N)nc(N)c2n1)c1ccc(C(=O)N[C@@H](CCC(=O)O)C(=O)O)cc1
not listed: [10]
inactive: all other assays above

CS(=O)(=O)c1ccc([C@@H](CC2CCCC2)C(=O)Nc2cnccn2)cc1Cl
active: [3] 31 µM | [10] 29.2 µM
inactive: all other assays above

C=COC(=O)C(C)(C)CCCCCC
inactive: [4] | [5] | [7]
active: [1] 24.8 µM | [2] 30.2 µM | [3] 33.5 µM | [6] 20 µM | [8] 32 µM | [9] 20 µM

Cc1[nH]nc2c1N=C(c1ccccc1Cl)c1cc([N+](=O)[O-])ccc1N2
active: [1] 10.3 µM | [2] 2.56 µM | [3] 12.2 µM | [4] 19.3 µM | [5] 21.6 µM | [9] 20 µM
inactive: [6] | [7] | [8]

CCCCC=O
not listed: [10]
inactive: all other assays above

OCC(CO)(CBr)CBr
not listed: [10]
inactive: all other assays above

CCCCCCCCCCCCCCC
not listed: [10]
inactive: all other assays above

O=C(NCc1ncc(C(F)(F)F)cc1Cl)c1c(Cl)cccc1Cl
inactive: all assays above

O=C(CCCN1CCC(O)(c2ccc(Cl)cc2)CC1)c1ccc(F)cc1
active: [2] 20 µM
not listed: [10]
inactive: all other assays above

O=C1NS(=O)(=O)c2ccccc21
not listed: [10]
inactive: all other assays above

CCOC(=O)CN[C@@H](C(=O)N1CC[C@H]1C(=O)NCc1ccc(/C(N)=N/O)cc1)C1CCCCC1
not listed: [10]
inactive: all other assays above
